# Experimental data published in ChEMBL document CHEMBL5606460, “ASAP - DENV-2 NS2B-NS3 protease fluorescence single point” (2024).
# Among all 2,000 compounds or so, about 110 (5.5%) showed an effect of 50% or more. The list comes from a sample in which strong results are over-represented; it also holds similar structures and randomly drawn compounds.
# Target: Genome polyprotein (dengue virus type 2) (UniProt P29990)
compound,measurement,setting,value
N=C(N)NCCC[C@H](NC(=O)c1nccs1)C(=O)N[C@@H](CCCCN)C(=O)N[C@@H](C(N)=O)c1ccc(OCc2ccc(C(F)(F)F)cc2)cc1,inhibition,"Thailand/16681/1984, Concentration 49.5 uM, Number of replicates 2.0, Standard deviation 0.01715005842126491 %",96.2%
same,inhibition,"Thailand/16681/1984, Concentration 49.5 uM, Number of replicates 2.0, Standard deviation 0.019135343573522066 %",96.1%
same,inhibition,"Thailand/16681/1984, Concentration 49.5 uM, Number of replicates 2.0, Standard deviation 0.03570815875758177 %",95.6%
same,inhibition,"Thailand/16681/1984, Concentration 49.5 uM, Number of replicates 2.0, Standard deviation 0.054562972907415325 %",95.2%
same,inhibition,"Thailand/16681/1984, Concentration 49.5 uM, Number of replicates 2.0, Standard deviation 0.06140896980473687 %",95.7%
same,inhibition,"Thailand/16681/1984, Concentration 49.5 uM, Number of replicates 2.0, Standard deviation 0.10612104410339795 %",97.2%
same,inhibition,"Thailand/16681/1984, Concentration 49.5 uM, Number of replicates 2.0, Standard deviation 0.10687631562871318 %",95.4%
same,inhibition,"Thailand/16681/1984, Concentration 49.5 uM, Number of replicates 2.0, Standard deviation 0.10916370939109642 %",95.9%
same,inhibition,"Thailand/16681/1984, Concentration 49.5 uM, Number of replicates 2.0, Standard deviation 0.11089004430610264 %",91.3%
same,inhibition,"Thailand/16681/1984, Concentration 49.5 uM, Number of replicates 2.0, Standard deviation 0.12066541576232535 %",96.7%
same,inhibition,"Thailand/16681/1984, Concentration 49.5 uM, Number of replicates 2.0, Standard deviation 0.12893024416791762 %",95%
same,inhibition,"Thailand/16681/1984, Concentration 49.5 uM, Number of replicates 2.0, Standard deviation 0.18367124536344298 %",96.2%
same,inhibition,"Thailand/16681/1984, Concentration 49.5 uM, Number of replicates 2.0, Standard deviation 0.22697527774705212 %",95.7%
same,inhibition,"Thailand/16681/1984, Concentration 49.5 uM, Number of replicates 2.0, Standard deviation 0.262397512284336 %",95.2%
same,inhibition,"Thailand/16681/1984, Concentration 49.5 uM, Number of replicates 2.0, Standard deviation 0.3581065989316027 %",96.5%
same,inhibition,"Thailand/16681/1984, Concentration 49.5 uM, Number of replicates 2.0, Standard deviation 0.6751965592419794 %",94.5%
same,inhibition,"Thailand/16681/1984, Concentration 49.5 uM, Number of replicates 4.0, Standard deviation 0.3877656068031149 %",96.3%
same,inhibition,"Thailand/16681/1984, Concentration 49.8 uM, Number of replicates 2.0, Standard deviation 0.008615490185202914 %",98.3%
same,inhibition,"Thailand/16681/1984, Concentration 49.95 uM, Number of replicates 2.0, Standard deviation 0.5898131133050937 %",90.4%
same,inhibition,"Thailand/16681/1984, Concentration 50.0 uM, Number of replicates 2.0, Standard deviation 2.607110988642393 %",82.5%
same,inhibition,"Thailand/16681/1984, Concentration 98.52 uM, Number of replicates 2.0, Standard deviation 0.0007930351015809821 %",99.7%
same,inhibition,"Thailand/16681/1984, Concentration 99.01 uM, Number of replicates 2.0, Standard deviation 0.014371738167426778 %",98.3%
same,inhibition,"Thailand/16681/1984, Concentration 99.01 uM, Number of replicates 2.0, Standard deviation 0.015720437319775387 %",97.7%
same,inhibition,"Thailand/16681/1984, Concentration 99.01 uM, Number of replicates 2.0, Standard deviation 0.019361925031116632 %",97.6%
same,inhibition,"Thailand/16681/1984, Concentration 99.01 uM, Number of replicates 2.0, Standard deviation 0.03515249470681415 %",98%
same,inhibition,"Thailand/16681/1984, Concentration 99.01 uM, Number of replicates 2.0, Standard deviation 0.051056355111308946 %",98.5%
same,inhibition,"Thailand/16681/1984, Concentration 99.01 uM, Number of replicates 2.0, Standard deviation 0.05114267185705925 %",98.8%
same,inhibition,"Thailand/16681/1984, Concentration 99.01 uM, Number of replicates 2.0, Standard deviation 0.05214610402640662 %",98.2%
same,inhibition,"Thailand/16681/1984, Concentration 99.01 uM, Number of replicates 2.0, Standard deviation 0.05969881927955883 %",97.8%
same,inhibition,"Thailand/16681/1984, Concentration 99.01 uM, Number of replicates 2.0, Standard deviation 0.06259043026219424 %",97.6%
same,inhibition,"Thailand/16681/1984, Concentration 99.01 uM, Number of replicates 2.0, Standard deviation 0.0932706385798204 %",98.3%
same,inhibition,"Thailand/16681/1984, Concentration 99.01 uM, Number of replicates 2.0, Standard deviation 0.1268262734902538 %",98.1%
same,inhibition,"Thailand/16681/1984, Concentration 99.01 uM, Number of replicates 2.0, Standard deviation 0.1304084184388917 %",95.2%
same,inhibition,"Thailand/16681/1984, Concentration 99.01 uM, Number of replicates 2.0, Standard deviation 0.16720632611157116 %",97.6%
same,inhibition,"Thailand/16681/1984, Concentration 99.01 uM, Number of replicates 2.0, Standard deviation 0.19540492798887588 %",98.3%
same,inhibition,"Thailand/16681/1984, Concentration 99.01 uM, Number of replicates 2.0, Standard deviation 0.2057251739026474 %",97.9%
same,inhibition,"Thailand/16681/1984, Concentration 99.01 uM, Number of replicates 2.0, Standard deviation 0.39058866931676656 %",97.1%
same,inhibition,"Thailand/16681/1984, Concentration 99.01 uM, Number of replicates 4.0, Standard deviation 0.160745991426317 %",98.2%
same,inhibition,"Thailand/16681/1984, Concentration 99.5 uM, Number of replicates 2.0, Standard deviation 0.012726325201561474 %",99.3%
same,inhibition,"Thailand/16681/1984, Concentration 99.5 uM, Number of replicates 2.0, Standard deviation 0.04880672492519146 %",99.4%
same,inhibition,"Thailand/16681/1984, Concentration 99.9 uM, Number of replicates 2.0, Standard deviation 0.33233565552852545 %",95.1%
same,inhibition,"Thailand/16681/1984, Concentration 100.0 uM, Number of replicates 2.0, Standard deviation 1.0120962127020525 %",91.1%
same,inhibition,"Thailand/16681/1984, Concentration 198.0 uM, Number of replicates 2.0, Standard deviation 0.008588516202155942 %",97.6%
same,inhibition,"Thailand/16681/1984, Concentration 198.0 uM, Number of replicates 2.0, Standard deviation 0.009273655371549035 %",99.3%
same,inhibition,"Thailand/16681/1984, Concentration 198.0 uM, Number of replicates 2.0, Standard deviation 0.015984782353635714 %",99.5%
same,inhibition,"Thailand/16681/1984, Concentration 198.0 uM, Number of replicates 2.0, Standard deviation 0.02043009475977673 %",99%
same,inhibition,"Thailand/16681/1984, Concentration 198.0 uM, Number of replicates 2.0, Standard deviation 0.03091218457183012 %",99%
same,inhibition,"Thailand/16681/1984, Concentration 198.0 uM, Number of replicates 2.0, Standard deviation 0.034661568215359255 %",98.9%
same,inhibition,"Thailand/16681/1984, Concentration 198.0 uM, Number of replicates 2.0, Standard deviation 0.04180427892619749 %",98.9%
same,inhibition,"Thailand/16681/1984, Concentration 198.0 uM, Number of replicates 2.0, Standard deviation 0.05357033033128675 %",99.3%
same,inhibition,"Thailand/16681/1984, Concentration 198.0 uM, Number of replicates 2.0, Standard deviation 0.055172584924276895 %",99.5%
same,inhibition,"Thailand/16681/1984, Concentration 198.0 uM, Number of replicates 2.0, Standard deviation 0.06522309100757873 %",99.1%
same,inhibition,"Thailand/16681/1984, Concentration 198.0 uM, Number of replicates 2.0, Standard deviation 0.07510635839598934 %",99.3%
same,inhibition,"Thailand/16681/1984, Concentration 198.0 uM, Number of replicates 2.0, Standard deviation 0.08009654525967919 %",99.1%
same,inhibition,"Thailand/16681/1984, Concentration 198.0 uM, Number of replicates 2.0, Standard deviation 0.10986503295031769 %",99.2%
same,inhibition,"Thailand/16681/1984, Concentration 198.0 uM, Number of replicates 2.0, Standard deviation 0.15163694309685882 %",99%
same,inhibition,"Thailand/16681/1984, Concentration 198.0 uM, Number of replicates 2.0, Standard deviation 0.1571827940113163 %",98.9%
same,inhibition,"Thailand/16681/1984, Concentration 198.0 uM, Number of replicates 2.0, Standard deviation 0.24491837126989802 %",98.3%
same,inhibition,"Thailand/16681/1984, Concentration 198.0 uM, Number of replicates 4.0, Standard deviation 0.0821711955101111 %",99.2%
same,inhibition,"Thailand/16681/1984, Concentration 295.6 uM, Number of replicates 2.0, Standard deviation 0.015100035709695026 %",100%
same,inhibition,"Thailand/16681/1984, Concentration 295.6 uM, Number of replicates 2.0, Standard deviation 0.020829309708871917 %",99.9%
